Results published in PubChem BioAssay.
“And” between values parts separate entries of the source, which are not always exact repeats. Equal values may be shown once. Records with an inconclusive call do not appear. The source made the active and inactive calls.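 Rule for the calls, unless noted: active = mean z-score across replicates of 1.96 or higher in either the MELAS or the Rieske mutant cell line; inactive = the rest.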

Columns and labels:
[1] = viability loss in pontine glioma line – cell-based, SU-DIPG-XXV, MIPE5.0, CellTiter-Glo, qHTS, dose response (AID 1347065; cut-off not given, nearly all actives have AC50 up to about 26 µM;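 note: cells exposed to compound for 48 hours before ATP readout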); conditions: CellTiter-Glo ATP luminescence
[2] = SU-DIPG-VI glioma cell viability, MIPE4.0 library, CellTiter-Glo luminescence, qHTS (AID 1347066; cut-off not given, nearly all actives have AC50 up to about 30 µM;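 note: cells exposed to compound for 48 hours before readout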); conditions: CellTiter-Glo ATP luminescence
[3] = SU-DIPG-XXV glioma cell viability, MIPE5.0 library, qHTS (AID 1347068; cut-off not given, nearly all actives have IC50 up to about 30 µM)
[4] = survival rescue of mitochondrial mutant cells in low glucose, primary screen, MELAS cybrids, Rieske KO mouse fibroblasts, CellTiter-Glo (AID 1508586);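 note: z relative to plate mean and SD of compound and empty wells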
[5] = viability rescue of complex I mutant cybrids, primary screen, cell-based, galactose medium, ATP luminescence (AID 1645843;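 active = z-score of at least 1.8 in each of two replicates, scored against plate mean and spread of sample wells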;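 note: positive z means more ATP and so rescue of galactose-driven cybrid death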); conditions: complex I mutant cybrid cells, 72 h, stronger effect = higher value
[6] = sensitizers of A549 cells to miR-34 induction, primary screen, imaging, A549 dox-inducible miR-34, nuclei and caspase counts (AID 1347080;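 active = compounds whose cell count with miR-34 switched on is under 0.7 times the count with it off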); conditions: A549 miR-34 inducible, Hoechst nuclei count, 48 h
[7] = molecular target: NAD(+) hydrolase SARM1 (Homo sapiens) (UniProt Q6SZW1); experiment: SARM1 TIR NADase inhibitors, cell lysate, NAD-Glo luminescence (AID 1508614;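 active = compound whose remaining NAD level is above about 45 nM, limit read from the data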;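 note: higher remaining NAD means stronger inhibition of SARM1 NADase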); conditions: SAM-TIR HEK293T lysate NADase, at 1 µM, stronger effect = higher value
[8] = molecular target: Mitogen-activated protein kinase 7 (Homo sapiens) (UniProt Q13164); experiment: ERK5 transactivation activators in reporter cells, primary screen, cell-based, HTS (AID 1508626;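 active = luciferase signal above three times the same-plate solvent-only control wells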;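 note: luciferase driven by Gal4-ERK5 fusion binding five Gal4 sites before minimal TATA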); conditions: HeLa Gal4-ERK5 transactivation, 18 h, at 5 µM, stronger effect = higher value
[9] = JHH-DIPG-1 glioma cell viability, MIPE5.0 library, CellTiter-Glo luminescence, qHTS (AID 1347067; cut-off not given, nearly all actives have AC50 up to about 26 µM;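 note: cells exposed to compound for 48 hours before readout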); conditions: JHH-DIPG-1 glioma viability, CellTiter-Glo ATP luminescence
[10] = phospholipid biosynthesis inhibitors in animal cells, primary screen, cell-based, LOPAC library, screen 4 (AID 1347384; call rule not given here); conditions: phospholipid biosynthesis inhibition screen, at 10 µM
[11] = MELAS cybrid survival, CellTiter-Glo 48 h, stronger effect = higher value
[12] = Rieske KO mouse fibroblast survival, CellTiter-Glo 72 h
[13] = stronger effect = lower value, cell number ratio, induced over uninduced
[14] = measured here: relative caspase fold change +Dox/-Dox
[15] = measured here: total cells with miR-34 induction, stronger effect = lower value
[16] = measured here: total cells without miR-34 induction

Chain of Mitogen-activated protein kinase 7 (Homo sapiens) (Q13164 whole entry, looked up, the tested form may be a part): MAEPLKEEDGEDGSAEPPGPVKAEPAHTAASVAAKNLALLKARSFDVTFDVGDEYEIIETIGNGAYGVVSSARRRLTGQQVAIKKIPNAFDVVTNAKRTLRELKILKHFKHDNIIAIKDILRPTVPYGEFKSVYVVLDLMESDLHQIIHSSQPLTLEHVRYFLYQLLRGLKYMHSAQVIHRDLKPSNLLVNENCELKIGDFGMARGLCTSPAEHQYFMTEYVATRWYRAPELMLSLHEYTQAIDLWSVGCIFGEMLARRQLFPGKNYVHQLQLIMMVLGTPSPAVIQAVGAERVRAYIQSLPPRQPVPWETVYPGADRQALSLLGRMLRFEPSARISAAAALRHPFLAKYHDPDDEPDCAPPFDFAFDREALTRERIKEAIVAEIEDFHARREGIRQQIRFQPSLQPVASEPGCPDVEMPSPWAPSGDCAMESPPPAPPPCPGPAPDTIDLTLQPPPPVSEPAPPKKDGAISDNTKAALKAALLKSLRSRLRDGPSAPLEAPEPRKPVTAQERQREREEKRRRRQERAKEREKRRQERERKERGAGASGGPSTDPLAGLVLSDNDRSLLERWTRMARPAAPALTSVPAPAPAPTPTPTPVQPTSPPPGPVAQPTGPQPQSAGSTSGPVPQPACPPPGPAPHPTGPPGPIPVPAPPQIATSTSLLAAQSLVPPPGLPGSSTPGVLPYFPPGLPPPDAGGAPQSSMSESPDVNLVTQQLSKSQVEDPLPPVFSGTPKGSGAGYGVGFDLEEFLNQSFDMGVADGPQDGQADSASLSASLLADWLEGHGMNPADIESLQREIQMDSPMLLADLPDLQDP
Chain of NAD(+) hydrolase SARM1 (Homo sapiens) (Q6SZW1 whole entry, looked up, the tested form may be a part): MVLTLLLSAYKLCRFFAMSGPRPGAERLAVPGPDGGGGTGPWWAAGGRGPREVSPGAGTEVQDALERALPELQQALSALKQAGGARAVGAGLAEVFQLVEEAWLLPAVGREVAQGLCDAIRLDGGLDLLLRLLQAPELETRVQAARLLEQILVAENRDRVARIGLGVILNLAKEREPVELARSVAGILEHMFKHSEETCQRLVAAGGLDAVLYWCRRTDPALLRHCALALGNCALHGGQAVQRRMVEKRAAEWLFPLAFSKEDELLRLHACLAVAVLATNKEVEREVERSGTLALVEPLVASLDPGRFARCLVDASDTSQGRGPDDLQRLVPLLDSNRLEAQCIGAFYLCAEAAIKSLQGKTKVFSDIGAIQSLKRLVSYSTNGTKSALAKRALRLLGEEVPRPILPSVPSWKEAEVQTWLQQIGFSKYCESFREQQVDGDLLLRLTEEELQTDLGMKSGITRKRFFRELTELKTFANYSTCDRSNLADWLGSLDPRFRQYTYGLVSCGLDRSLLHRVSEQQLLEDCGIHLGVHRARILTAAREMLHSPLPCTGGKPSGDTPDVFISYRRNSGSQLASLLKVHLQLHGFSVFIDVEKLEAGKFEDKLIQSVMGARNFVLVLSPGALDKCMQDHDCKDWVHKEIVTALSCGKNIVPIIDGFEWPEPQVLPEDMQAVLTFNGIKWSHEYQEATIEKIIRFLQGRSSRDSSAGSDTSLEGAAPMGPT

Compound: O=C(O)/C=C/c1ccc(Cn2ccnc2)cc1
- outcome [1]: inactive
- outcome [2]: inactive
- outcome [3]: inactive
- z-score [4, 11]: -1.23 (inactive) and 0.348 (inactive)
- z-score [4, 12]: 0.0439 and 0.14
- z-score [5]: 0 (inactive) and 0.26 (inactive)

Compound: CCN(CC)CCOc1ccc(/C(=C(\Cl)c2ccccc2)c2ccccc2)cc1
- AC50 [1]: 13.2 µM (active)
- outcome [2]: inactive
- outcome [3]: inactive
- fold change [6, 13]: 0.868 (inactive)
- fold change [6, 14]: 0.906
- cell count [6, 15]: 10700
- cell count [6, 16]: 12300

Compound: COC(=O)Nc1nc2ccc(Sc3ccccc3)cc2[nH]1
- AC50 [1]: 0.742 µM (active)
- outcome [2]: inactive
- outcome [3]: inactive
- z-score [4, 11]: 1.35 (inactive) and -2.36 (inactive) and -2.06 (inactive)
- z-score [4, 12]: -0.0455 and -0.127 and 1.14
- remaining NAD [7]: 10 nM (inactive)
- luciferase signal [8]: 36 AU (inactive)
- z-score [5]: -1.72 (inactive)

Compound: Cc1cn[nH]c1
- outcome [1]: inactive
- outcome [9]: inactive
- outcome [3]: inactive
- fold change [6, 13]: 0.994 (inactive) and 0.902 (inactive)
- fold change [6, 14]: 0.844 and 2.49
- cell count [6, 15]: 10200 and 12000
- cell count [6, 16]: 10200 and 13300
- outcome [10]: inactive
- z-score [4, 11]: 0.667 (inactive)
- z-score [4, 12]: 0.0381
- remaining NAD [7]: 10 nM (inactive)
- luciferase signal [8]: 44 AU (inactive)
- z-score [5]: 0.65 (inactive)

Compound: CCCN(CCC)C(=O)C(CCC(=O)O)NC(=O)c1ccccc1 (configuration not stated)
- outcome [1]: inactive
- outcome [9]: inactive
- outcome [3]: inactive
- fold change [6, 13]: 1.06 (inactive) and 0.936 (inactive) and 0.845 (inactive)
- fold change [6, 14]: 0.941 and 0.892 and 4.08
- cell count [6, 15]: 10500 and 8340 and 11300
- cell count [6, 16]: 9940 and 8900 and 13400
- outcome [10]: inactive
- z-score [4, 11]: -1.04 (inactive)
- z-score [4, 12]: -0.386
- remaining NAD [7]: 10 nM (inactive)
- luciferase signal [8]: 108 AU (inactive)
- z-score [5]: 0.665 (inactive)

Compound: C#C[C@]1(O)CC[C@H]2[C@@H]3CCc4cc(O)ccc4[C@H]3CC[C@@]21C
- AC50 [1]: 13.2 µM (active)
- outcome [2]: inactive
- z-score [4, 11]: 1.16 (inactive)
- z-score [4, 12]: 0.428
- remaining NAD [7]: 10 nM (inactive)
- luciferase signal [8]: 76 AU (inactive)

Compound: CN(Cc1cc(Br)cc(Br)c1N)C1CCCCC1
- AC50 [1]: 16.6 µM (active)
- AC50 [9]: 26.3 µM (active)
- outcome [3]: inactive
- fold change [6, 13]: 0.928 (inactive) and 0.903 (inactive) and 0.881 (inactive)
- fold change [6, 14]: 0.942 and 3.08 and 1.05
- cell count [6, 15]: 8160 and 11000 and 9390
- cell count [6, 16]: 8790 and 12200 and 10700
- z-score [4, 11]: -0.2 (inactive) and -0.238 (inactive) and -0.0697 (inactive)
- z-score [4, 12]: 0.932 and -0.166 and 0.184
- remaining NAD [7]: 10 nM (inactive)
- luciferase signal [8]: 56 AU (inactive)
- z-score [5]: -1.71 (inactive)

Compound: CNC[C@H](O)[C@@H](O)[C@H](O)[C@H](O)CO
- outcome [2]: inactive
- outcome [9]: inactive
- outcome [3]: inactive
- fold change [6, 13]: 0.909 (inactive)
- fold change [6, 14]: 1.1
- cell count [6, 15]: 9480
- cell count [6, 16]: 10400
- z-score [4, 11]: 0.108 (inactive) and -0.495 (inactive)
- z-score [4, 12]: -0.764 and -1.1
- remaining NAD [7]: 10 nM (inactive)
- z-score [5]: 0.835 (inactive)

Compound: CC(=O)N(O)CCCCCNC(=O)CCC(=O)N(O)CCCCCNC(=O)CCC(=O)N(O)CCCCCN
- AC50 [1]: 13.2 µM (active)
- outcome [3]: inactive
- fold change [6, 13]: 0.985 (inactive) and 0.882 (inactive) and 0.874 (inactive)
- fold change [6, 14]: 1.2 and 0.413 and 4.36
- cell count [6, 15]: 4610 and 9190 and 10300
- cell count [6, 16]: 4680 and 10400 and 11800
- z-score [4, 11]: -0.752 (inactive) and -0.803 (inactive)
- z-score [4, 12]: -0.313 and -1.18
- remaining NAD [7]: 10 nM (inactive)
- luciferase signal [8]: 40 AU (inactive)
- z-score [5]: 0.76 (inactive)
